This is an account of results in PubChem BioAssay (NCI).

Some test systems named below: HT29 colon; SNB-75 CNS; SNB-19 CNS; U251 CNS; PC-3 prostate; SK-MEL-5 melanoma; UACC-62 melanoma; LOX IMVI melanoma; SK-MEL-28 melanoma; SK-MEL-2 melanoma; EKVX NSCLC; SN12C renal; UO-31 renal; TK-10 renal; ACHN renal; CAKI-1 renal; A498 renal; MOLT-4 leukemia; CCRF-CEM leukemia; SR leukemia.
Holding throughout (experiment): NCI-60 one-dose screen, 48 h (100 = growth as untreated, 0 = no growth, -100 = all killed)
Holding throughout (settings): 10 µM unless noted

The panel holds about 83,000 compounds, 20% with a hit somewhere; the sample as a whole holds those more often.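 The test compound was applied at a single concentration to cells in 96-well plates for 48 hours, and percent growth was recorded.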 Unmarked numbers belong to inactive results. Calls of active or inactive are those of the source. The calls were made as follows: active = growth percent below 10; inactive = the rest.

Regarding `O=C1NC(=O)/C(=C\c2ccccc2)C2=C1CCCC2`, the growth with HT29 colon is 104%; in the assay on SNB-75 CNS, 102%; in the assay with SNB-19 CNS, 88%; with U251 CNS, 2.63% (active); with PC-3 prostate it was 20.3%; in the assay with SK-MEL-5 melanoma, -78.7% (active). Further, the growth with UACC-62 melanoma was 30%; in the assay on LOX IMVI melanoma it was -58.4% (active); in the assay on SK-MEL-28 melanoma, 36.3%; in the assay on SK-MEL-2 melanoma, -74.2% (active); in the assay on EKVX NSCLC, 95%; in the assay with SN12C renal it was -64.7% (active). The growth is -46.7% (active) with UO-31 renal; 0.712% (active) in the assay with TK-10 renal; 15.7% in the assay with ACHN renal; 7.29% (active) in the assay on CAKI-1 renal; 101% in the assay on A498 renal; 38.1% with MOLT-4 leukemia.

As to `O=NC1CC=CCC1c1ccccc1` (centres undefined), the growth is 100% with HT29 colon; 93.5% in the assay on SNB-75 CNS; 109% in the assay with SNB-19 CNS; 105% in the assay with U251 CNS; 94% in the assay on PC-3 prostate; 108% in the assay on SK-MEL-5 melanoma. For the same compound, the growth in the assay with UACC-62 melanoma was 100%; in the assay on LOX IMVI melanoma it was 104%; in the assay on SK-MEL-28 melanoma, 114%; with SK-MEL-2 melanoma, 108%; with EKVX NSCLC it was 101%; in the assay on SN12C renal, 108%. For the same compound, the growth was 84.2% in the assay on UO-31 renal; 103% in the assay with TK-10 renal; 93.9% with ACHN renal; 103% in the assay on CAKI-1 renal; 111% in the assay on CCRF-CEM leukemia; 102% in the assay on MOLT-4 leukemia.

On to `CN1CCCC1c1cccnc1` (centres undefined), for which the growth in the assay on HT29 colon is 115%; with SNB-75 CNS, 99.7%; in the assay on SNB-19 CNS, 105%; with U251 CNS it was 97.1%; in the assay on PC-3 prostate, 48.7%; with SK-MEL-5 melanoma, 87.7%. The growth in the assay with UACC-62 melanoma was 94.1%; with LOX IMVI melanoma, 100%; in the assay on SK-MEL-28 melanoma, 101%; in the assay on SK-MEL-2 melanoma, -0.647% (active); with EKVX NSCLC, 123%; in the assay on SN12C renal, 94.2%. The growth was 97% in the assay with UO-31 renal; 132% in the assay on TK-10 renal; 99% with ACHN renal; 120% in the assay on CAKI-1 renal; 94.1% in the assay with A498 renal; 70% in the assay with CCRF-CEM leukemia. Moreover, the growth with MOLT-4 leukemia was 101%; with SR leukemia, 85.7%.

For the compound `O=C(O)C(=O)O`, the growth in the assay with HT29 colon was 109%; in the assay with SNB-75 CNS, 67.4%; in the assay on SNB-19 CNS, 91.7%; in the assay on U251 CNS, 90%; in the assay on PC-3 prostate it was 110%; in the assay with SK-MEL-5 melanoma, 99.5%. The growth in the assay on UACC-62 melanoma was 98.7%; in the assay on LOX IMVI melanoma it was 92.9%; with SK-MEL-28 melanoma it was 99.5%; with SK-MEL-2 melanoma, 88.3%; in the assay on EKVX NSCLC, 103%; in the assay with SN12C renal, 106%. Also, the growth with UO-31 renal was 100%; in the assay on TK-10 renal, 93.3%; in the assay on ACHN renal, 91.9%; with CAKI-1 renal, 99.2%; in the assay with A498 renal, 92.9%; in the assay with CCRF-CEM leukemia it was 102%. Besides, the growth with MOLT-4 leukemia was 138%; with SR leukemia, 136%.

`COc1ccc(C(=O)C(C)Br)cc1OC` (centres undefined): the growth in the assay with HT29 colon is 37.7%; with SNB-75 CNS it was 85.8%; in the assay with SNB-19 CNS, 95.7%; in the assay on U251 CNS it was 78.7%; in the assay with PC-3 prostate, 98.6%; in the assay with SK-MEL-5 melanoma it was 92.1%. Besides, the growth in the assay with UACC-62 melanoma was 86.3%; in the assay with LOX IMVI melanoma, 79.2%; with SK-MEL-28 melanoma, 112%; with SK-MEL-2 melanoma, 86%; in the assay with EKVX NSCLC, 98.4%; in the assay with SN12C renal, 72.9%. Further, the growth is 71.8% with UO-31 renal; 101% in the assay with TK-10 renal; 80.3% in the assay on ACHN renal; 60.1% with CAKI-1 renal; 26.7% with CCRF-CEM leukemia; 71.3% with MOLT-4 leukemia. In addition, the growth in the assay with SR leukemia was 18.6%.

`O=C(Nc1ccncc1)C(=O)c1cn(S(=O)(=O)c2cccc(F)c2)c2ccccc12`: the growth was 1.12% (active) in the assay on HT29 colon; 29.6% in the assay with SNB-75 CNS; 76.5% with SNB-19 CNS; 22.2% in the assay with U251 CNS; 47% in the assay with PC-3 prostate; 28.7% in the assay with SK-MEL-5 melanoma. The growth with UACC-62 melanoma was 37.1%; with LOX IMVI melanoma, 45.2%; with SK-MEL-28 melanoma it was 55.5%; with SK-MEL-2 melanoma it was -7.51% (active); in the assay with EKVX NSCLC, 35.4%; in the assay with SN12C renal it was 49.1%. Besides, the growth in the assay with UO-31 renal was 56.7%; in the assay with TK-10 renal it was 84.1%; in the assay with ACHN renal, 55.9%; with CAKI-1 renal, 33.5%; in the assay on A498 renal, 60.2%; in the assay with CCRF-CEM leukemia, 38.7%. In addition, the growth in the assay with MOLT-4 leukemia was 35%; in the assay with SR leukemia, 16.5%.

`Nc1nc(N)c([N+](=O)[O-])c(=O)[nH]1`: the growth in the assay on HT29 colon is 98.6%; with SNB-75 CNS, 106%; in the assay on SNB-19 CNS, 108%; in the assay on U251 CNS, 102%; with PC-3 prostate, 94.5%; with SK-MEL-5 melanoma, 102%. For the same compound, the growth in the assay with UACC-62 melanoma was 105%; in the assay on LOX IMVI melanoma, 105%; with SK-MEL-28 melanoma, 107%; in the assay on SK-MEL-2 melanoma, 84.2%; in the assay on EKVX NSCLC, 121%; in the assay with SN12C renal, 105%. Also, the growth in the assay with UO-31 renal is 80.8%; in the assay on TK-10 renal it was 94.6%; with ACHN renal it was 98.7%; in the assay on CAKI-1 renal, 104%; with A498 renal, 97.9%; in the assay with CCRF-CEM leukemia, 93.1%. The growth in the assay on MOLT-4 leukemia was 111%; in the assay with SR leukemia, 106%.

Turning to `COc1ccc(/C=C2\NC(=S)NC2=O)cc1`, the growth was 110% with HT29 colon; 106% with SNB-75 CNS; 109% in the assay on SNB-19 CNS; 102% with U251 CNS; 106% in the assay with PC-3 prostate; 107% in the assay on SK-MEL-5 melanoma. Also, the growth is 95.3% in the assay with UACC-62 melanoma; 112% in the assay with LOX IMVI melanoma; 119% with SK-MEL-28 melanoma; 109% with SK-MEL-2 melanoma; 101% in the assay with EKVX NSCLC; 101% with SN12C renal. Further, the growth is 73.6% in the assay with UO-31 renal; 113% in the assay on TK-10 renal; 94% in the assay on ACHN renal; 98.7% with CAKI-1 renal; 89% in the assay with A498 renal; 110% in the assay with MOLT-4 leukemia. The growth in the assay with SR leukemia is 110%.
